# Test results from the supplement of paper PMC6555819.
# Test system: VDR:RXRa (NR concentration 270 nM, RXRa partner concentration 90 nM)
# Experiment: PBM binding z-score (relative to random genomic background probes); higher = stronger binding; sequences stand for … in GC…GCGATTGACAGCGTAGAATGAAGG
# Method: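 Protein-binding microarray (Agilent 4x180K custom design, double-stranded 60-nt probes: 5' GC cap, 34-nt variable region, 24-nt constant primer region; full probe sequence given). Purified or IVT nuclear receptor:RXRα heterodimers (3:1 NR:RXRα, mostly 270:90 nM) or homodimers were incubated for 1 h in PBS with 2% milk and no ligand, then detected with Alexa488 antibodies. Fluorescence from o1-orientation probes (~5 replicates averaged) was converted to z-scores against 500 random hg19 background probes. Variable regions are seed direct-repeat (DR0–DR5) sites, all their single-nucleotide variants and half-site ablations.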
row,Sequence,PBM binding z-score
1,GCTAGCAGGCCATTTGGGTCTCTCAATGACGGGC,-0.594
2,CAAACTAGGTCACCGGAAGGTCAAATTCCGCATG,5.9
3,CAAACTAGCTCACAGAGGTCAAAGTCCGTGCGTA,5.02
4,CCGACTGGGCCATAAGGTTACCATAAGCCAGCCC,0.0236
5,AGAATTAGGTTACCAAAGATCAGGGAAACGCTTG,0.204
6,CGAACTAGGTCAAGAACAGTGAATCTCCGCACGC,1.04
7,AGCATGAGGTTACCAAAGATCAGGGAAACGCTTG,1.28
8,GCATATAGGTAATACAAGGTAAAAGTCCGATTGT,0.085
9,GCTTGTAGATCAAGGTGAAGAAAGACTAAGCTAA,-0.394
10,CAGCCTAGGTCAGGGCCCGTATAGGAGGAACGTT,0.0568
11,AGAACGAGGGCACGCTGAGTTGATAGCAGAGTAG,2.2
12,GTACCAAGGTGCATAGGTCGTTGATGAGTAGGCG,0.717
13,TCTTGTAGATCAATAGAGGGTAAGAAAGTGCGCT,0.717
14,TTTACAGGGTCAAAGGCCAGAGTACGAATGTCGA,4.79
15,TAGCCTAGGTCAAGGGCCAGTATACCACGCGAAC,1.6
16,TCTAGTTGGGCAAAGGTCACACACTCGAAATGCG,4.65
17,GGAACGAGGGCATTCGAGTTGATAGAATGGCGAT,3.62
18,ACTTACGGGTCAACGAGCTTATAGCACGCGTATA,3.97
19,TCTCGGAGGCCACGAAAGGTCAGAGCTCGACATC,3.62
20,CGTCCAAGGTCAAGGTCAGTGATAGAGACTCGAA,4.95

row,Sequence,PBM binding z-score
1,ACTAGTTGGACAGCTGAGGTCACACACAATTCGG,3.85
2,TCGAGTAGGTTAGGGGTATTCAGAATGGCGTCGA,0.154
3,CAAACTAGGTCCCGAAAGGTCAAAGTCGAATGAC,4.92
4,TTACCAAGGTGAGCTGAGGTCCTTGATCCAACTC,0.464
5,GCGACTGGGCCATCAGCAGGTTACCATAACTTAA,-0.599
6,ACTAGCAGGCGAAGGGTCACTCAAGATTAGTCCG,2.23
7,TCATATAGGTAAACAGTTGAAAGTCCGTAAGTTA,1.13
8,TCATATAGGTAAAGGTGAACGTCGAACGATATGA,0.748
9,ATCGAAAGGTCGAGCTGAGTATAGAGAAAGGGAA,2.53
10,AGAACGAGGGCACGCTGAGATGATAGCAGAGTAG,0.702
11,GCAGACAGGTGAAACGCAGGTAACTCAAGGTGGC,-0.431
12,CTCGAAAGGTCGGTTGGGGTGAGTATACGGATAA,3.24
13,TCTCGGAGGACACGAAGGTCAGTGCTTTCCAGAG,2.08
14,ACTACCAGGCCAAGGGTCACTCAAGATTAGTCCG,3.07
15,CCTCGGAGGACAACAGGAGGGCAGAGCTGCCAGA,-0.641
16,AATACAGGGTCACTAGGCCAGATTAGGTACGAAT,4.21
17,TCTGGGAGGACACGAAAGGTCAGAGCTCGACATC,3.35
18,TCATATAGGTAATACAGGTGAAAGTTGGCATCTA,1.46
19,CGTCCATGGTCAATGCTAGGTCAGTGAAAGCATT,0.204
20,TCTATTAGTTGATTACGGCAACCGAAACAGCGGA,0.738
